Unmarked numbers belong to inactive results.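 How the source made its calls: active = growth AUC significantly below the DMSO wells by Dunnett test; inactive = the rest.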

Compound in the test: CN(C)C(=O)Nc1ccc(Cl)c(Cl)c1
The experiment in a line: relative growth (AUC of 72 h growth curve relative to DMSO control, dAUC) (ratio); higher = more growth (less inhibition), active = hit call of the paper. The conditions noted are these: 20 µM. How it is done:
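Environmental bacterial isolates (Iceland stream sediment and Silwood Park soil) and whole stream-sediment communities were grown in LB from a 1:100 dilution with each pesticide at 20 µM (1% DMSO). A600 was read hourly for 72 h and the area under a spline-fitted growth curve (AUC) was computed. dAUC is the mean AUC of 3 biological replicates divided by the mean AUC of the DMSO controls. Significance was tested by Dunnett's test against the DMSO control.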
Turning to Community 4, the relative growth is 1.09. Turning to Pseudomonas 4 (Pseudomonas peli), the relative growth was 0.939.

In the case of Arthrobacter 3 (Arthrobacter sp.), the relative growth is 0.947. Regarding Pseudomonas 5 (Pseudomonas baetica), the relative growth was 1.02. As for Arthrobacter 1 (Arthrobacter humicola), the relative growth was 0.944. Take Community 6: the relative growth was 1.03. Consider Aeromonas 1 (Aeromonas sp. AE235), for which the relative growth is 0.942. “Flavobacterium 1 (Flavobacterium glaciei)”: the relative growth is 0.999. The value for “Carnobacterium 1 (Carnobacterium gallinarum)” was 0.949. For “Flavobacterium 2 (Flavobacterium succinicans)”, the relative growth is 0.961.

As to “Microbacterium 1 (Microbacterium arborescens)”, the relative growth was 1.03. Community 10: the relative growth is 1.05. In the case of Arthrobacter 2 (Arthrobacter humicola), the relative growth was 0.977. As for “Paenibacillus 1 (Paenibacillus castaneae)”, the figure is 0.883; as for Pseudomonas 1 (Pseudomonas baetica), 1.03. As for Aeromonas 3 (Aeromonas popoffii), the relative growth is 0.977. Community 8: the relative growth was 1.11. With Community 9, the relative growth was 1.04. On to Oryzobacter 1 (Oryzobacter terrae), for which the relative growth is 1.13. As for Serratia 1 (Serratia sp. 2015-2462-01), the relative growth was 0.942. As for Sphingomonas 2 (Sphingomonas sp.), the figure is 1.04.

As for “Prolinoborus 1 (Prolinoborus fasciculus)”, the relative growth was 0.957. With Aeromonas 2 (Aeromonas sobria), the relative growth was 0.943. Consider Pseudomonas 3 (Pseudomonas mandelii), for which the relative growth was 1.02. Regarding Rhizobium 1 (Rhizobium herbae), the relative growth was 1.19.

For the target Argrobacterium 1 (Agrobacterium sp.), the relative growth is 0.867.

For Pseudomonas 6 (Pseudomonas sp.), the relative growth was 1.07.

For the target Hymenobacter 1 (Hymenobacter glaciei), the relative growth is 1.02. As for Community 7, the relative growth is 1.23. As for Bacillus 1 (Bacillus foraminis), the figure is 0.958. Take “Pseudomonas 2 (Pseudomonas vancouverensis)”: the relative growth is 0.988. For Neobacillus 1 (Neobacillus soli), the relative growth was 0.899.

The values are drawn from the supplement of paper PMC12067926.
